The source of these data is PubChem BioAssay AID620 (Sanford-Burnham Center for Chemical Genomics, 2007).

About 360 (0.41%) of roughly 87,000 compounds were called active. Only a selection was taken, and actives are over-represented in it overall. Unmarked numbers belong to inactive results. Cut-off read from the data, not from the text of the source: active = cytotoxicity above about 50%; inactive = the rest.

This experiment can be described thus: HT1080 cell viability loss – fluorescence readout (AID 620).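 Note: cells exposed to compound overnight then 4 h with Alamar Blue; 0% = vehicle DMSO and 100% = killing control.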 As to conditions: at 10 µM, hits give high values.
For the compound `O=C(O)CCn1c(=O)c2ccccc2c2ccccc2c1=O`, the cytotoxicity is 2%. With `CC(CN1c2ccccc2Sc2ccccc21)N(C)C` (centres undefined) the figure was 11.7%.

Take `COc1ccc(CC(=O)c2ccccc2C(=O)O)cc1`: the cytotoxicity was -0.2%. Regarding `CCSc1nnc(NC(=O)CSc2nccn2-c2cccc(C)c2C)s1`, the cytotoxicity is -8.3%. With `Cc1ccc2nc3sc(C(=O)N4CCOCC4)c(N)c3cc2c1` the figure was 55.8% (active); with `O=C(CSc1nnc(-c2cccs2)o1)c1cccs1`, 25.4%; with `CCOc1ccccc1NC(=O)N1CCC(c2nc3ccccc3[nH]2)CC1`, 2.8%. As for `Cc1cc(=O)[nH]c(-n2nc(C)cc2C)n1`, the cytotoxicity is -0.8%. With `Fc1ccc(N2CCN(c3nc(-c4ccco4)cc(C(F)(F)F)n3)CC2)cc1`, the cytotoxicity is -8.6%. Consider `CCOc1ccc2nc(-c3ccccc3)[nH]c2c1`, for which the cytotoxicity is 66.7% (active). To `Cc1cc(C)c2c(N)c(C(=O)NCc3ccco3)sc2n1` belongs 10.7%. `CC(=O)Nc1ccccc1-c1nn[nH]n1`: the cytotoxicity was -11.5%. To `Cc1cc(NC(=O)CSc2nnc3c(C)cc4c(C)ccc(C)c4n23)no1` belongs 58.9% (active); to `COc1ccccc1NC(=O)N1CCC(c2nc3cc(C)c(C)cc3[nH]2)CC1`, 72.8% (active); to `COc1ccc2[nH]cc(C(=O)N3CCCCC3)c(=O)c2c1`, -0.4%.

For `Cc1ccc(C)c(NC2=NC3(CCCCC3)N=C(N)N2)c1`, the cytotoxicity is 4.3%. With `CCOC(=O)CNC(=O)CSc1nnc(Cn2c(=O)sc3ccccc32)n1C` the figure was -4.4%; with `CN1C(=O)CSc2ccc(NC(=O)N3CCc4ccccc43)cc21`, 64.2% (active). With `Cc1ccccc1-n1cnc2cc(NCc3cccs3)ccc21` the figure was 33.7%; with `CCOC(=O)C1=C(N)n2c(s/c(=C/c3ccccc3)c2=O)=C(C(=O)OCC)C1c1ccccc1` (centres undefined), -1.6%; with `CCOC(=O)c1ccccc1NC(=O)Cn1c(-c2nonc2N)nc2ccccc21`, 60.4% (active). With `CN(C)S(=O)(=O)c1cccc(-c2nnc(-c3ccccc3)o2)c1`, the cytotoxicity was -8%. To `Cc1cnc(C(=O)Nc2ccc(F)cc2)cn1` belongs -11.7%; to `CCN(CC)c1ccc2c(c1)OC(N)=C(C#N)C2c1cccnc1` (centres undefined), 67.5% (active); to `CN=C1SC(CC(=O)Nc2sc3c(c2C#N)CCCC3)C(=O)N1C` (centres undefined), 1.2%.

For `Cc1nnc(SCC(=O)c2cc(C)n(-c3ccc4c(c3)OCO4)c2C)s1`, the cytotoxicity was 61.4% (active).

Turning to `CC(CCc1ccccc1)NC(=O)CSc1nnnn1C` (centres undefined), the cytotoxicity is 9.7%. To `N=c1n(CCOc2ccccc2)c2ccccc2n1CCN1CCOCC1` belongs 6.2%.

On to `Cc1ccc(NC(=O)CSc2nc(-c3ccco3)cc(C(F)(F)F)n2)cc1C`, for which the cytotoxicity was -8.6%.

Take `CN1CC=C2C(C#N)=C(N)C(C#N)(C#N)[C@H](c3ccoc3)[C@H]2C1`: the cytotoxicity is -7.5%. As to `CCOC(=O)c1ccc(NC(=O)C(CC)(CC)C(=O)OCC)cc1`, the cytotoxicity was -4.9%. With `COc1ccc(C)cc1NC(=O)CNC(=O)Cn1ccc2ccccc2c1=O`, the cytotoxicity is 7.1%. With `COC(=O)c1ccc(C)c(NS(=O)(=O)c2ccc3c(c2)OCCO3)c1` the figure was 51.6% (active); with `CC(=O)Oc1ccc2cc(-c3nc4ccccc4n3C)c(=O)oc2c1`, -4.4%. With `CC1=CCC(Cc2nc3ccccc3o2)C1(C)C` (centres undefined) the figure was 0.6%.

As for `CCCCOc1ccccc1NC(=O)Cn1c(-c2nonc2N)nc2ccccc21`, the cytotoxicity is 24.5%. To `CC1(C(=O)NC2CCCC2)CCC(=O)N1Cc1ccc2c(c1)OCO2` (centres undefined) belongs 20.7%; to `O=C(c1cccc(F)c1)N1CCN(Cc2c[nH]c3ccccc23)CC1`, 2.4%; to `Cc1ccc2[nH]c(=O)c(-c3nc4cc(C)ccn4c3NCc3ccco3)cc2c1`, -1.5%. With `CCOC(=O)/C(=C\c1cccnc1)C(=O)c1cc(C(C)=O)c(Nc2ccccc2)s1` the figure was 75.6% (active); with `CCOC(=O)c1c(C)cc(=O)oc1C`, -21.5%; with `NC(=O)C(c1ccccc1)C1CCCCC1` (centres undefined), 5.9%.

As for `CN(C)c1ccc2c(c1)OC(N)=C(C#N)C2c1cccc(F)c1` (centres undefined), the cytotoxicity is 56% (active). Consider `CSc1cc(-c2ccccc2)n(Cc2c(Cl)cccc2Cl)c(=O)c1C#N`, for which the cytotoxicity was 58.7% (active). To `COC(=O)C1=[N+]([O-])OC(C(=O)OC)C1c1c[nH]c2ccccc12` (centres undefined) belongs 41.5%. Turning to `CCCOC(=O)c1[nH]c2c(c1C)C(=O)CC(c1cccs1)C2` (centres undefined), the cytotoxicity is 66.7% (active).

On to `CC(=O)NC1C(=O)N(C)c2ccc(Br)cc21` (centres undefined), for which the cytotoxicity was -16.4%. With `Cc1cc2nc(NC3=NCN(CCCN4CCOCC4)CN3)nc(C)c2cc1C` the figure was 4.7%. With `CC[C@]1(O)CC2CN(CCc3c([nH]c4ccccc34)[C@@](C(=O)OC)(c3cc4c(cc3OC)N(C=O)[C@H]3[C@@](O)(C(=O)OC)[C@H](OC(C)=O)[C@]5(CC)C=CCN6CC[C@]43[C@@H]65)C2)C1` (some centres undefined) the figure was 65.8% (active); with `COC(=O)c1cc(NS(=O)(=O)c2ccc(OC)c(OC)c2)ccc1Cl`, 3.3%.

As to `COc1cccc(-n2c(SC)nnc2-c2c[nH]c3ccccc23)c1`, the cytotoxicity was 6.9%. For the compound `COc1ccc(S(=O)(=O)Cc2ccc(C(=O)NCc3ccc(F)cc3)o2)cc1`, the cytotoxicity was -10.5%.

Turning to `CCOC(=O)c1ccccc1NS(=O)(=O)c1ccc(OCC)cc1`, the cytotoxicity is 55.2% (active). `COc1ccc(NC(=O)C(CC(C)C)NC(=O)c2ccccc2C)cn1` (centres undefined): the cytotoxicity was 0.6%.

As for `Fc1ccc(Br)cc1C1C=C(c2ccc(Br)cc2)Nc2ncnn21` (centres undefined), the cytotoxicity was -11.5%.

Take `O=C(Nc1ccc(N2CCN(C(=O)c3ccccc3)CC2)c(Cl)c1)c1ccco1`: the cytotoxicity was -4.5%.

With `CCOC(=O)c1c(C)[nH]c(C)c1C(=O)CSc1nnc(-c2ccc(OC(F)F)cc2)o1`, the cytotoxicity was 0.8%. Regarding `CCOc1ccccc1NC(=O)CN(c1ccc(C)cc1)S(=O)(=O)c1c(C)noc1C`, the cytotoxicity was -3.3%. In the case of `CCCCOC(=O)Cn1c(=N)n(CCN2CCOCC2)c2ccccc21`, the cytotoxicity was -3.2%. To `COc1ccc(CNC(=O)C2CC(c3ccc(OC)cc3)=NO2)cc1` (centres undefined) belongs -0.6%; to `CN(C)c1ncc(C2=C(Cl)C(=O)C(N3CCCC3)=C(Cl)C2=O)s1`, 16.7%. With `Cc1cc(NC(=O)COC(=O)c2ccc(NS(=O)(=O)c3ccc(C)c(C)c3)cc2)no1`, the cytotoxicity was -8.8%. To `CCOC(=O)c1c(NC(=O)CSc2nnc(-c3ccccc3C)n2C)sc(C(C)=O)c1C` belongs -23.9%; to `CCCCCC(=O)OC(CN1CCCCC1)CN1CCCC1=O` (centres undefined), 6.6%; to `O=C(Nc1nccs1)c1ccc(S(=O)(=O)NCC2CCCCC2)cc1`, -11.1%. As to `CSc1cc(-c2ccc(Cl)cc2)n(Cc2ccccc2)c(=O)c1C#N`, the cytotoxicity is -8.7%. To `CC(C)C[C@H](NC(=O)N1CCN(c2ccccc2)CC1)C(=O)O` belongs 6.2%; to `Cc1ccccc1NS(=O)(=O)c1ccc(NC(=O)c2ccco2)cc1`, 2.4%; to `CC(NS(=O)(=O)c1ccc(OCC(=O)N2CCOCC2)cc1)c1ccccc1` (centres undefined), 0.3%.

On to `Cc1ccccc1NS(=O)(=O)c1ccc(F)cc1`, for which the cytotoxicity was 6.2%. To `CCOc1ccc(N(C(=O)Cn2nnc3ccccc32)C(C(=O)NC(C)(C)CC)c2cccn2C)cc1` (centres undefined) belongs 15%. To `CCCCN(C(=O)CNC(=O)c1ccco1)C(C(=O)NC1CCCCC1)c1ccc(OC)cc1OC` (centres undefined) belongs -14.5%; to `Cc1ccccc1NS(=O)(=O)c1cc(S(C)(=O)=O)ccc1Cl`, -10.1%; to `CN1CC2=Cc3ccccc3OC23Oc2ccccc2C=C3C1`, 51.7% (active).

For the compound `CSc1nccc(-c2nn(-c3ccc(C)cc3)ccc2=O)n1`, the cytotoxicity was 56.4% (active). For the compound `CCN(CC)S(=O)(=O)c1ccc(Br)c(OC)c1`, the cytotoxicity was -1.2%. With `O=C(CN1CCc2ccccc2C1)Nc1ccccc1N1CCCCCC1`, the cytotoxicity was -18.8%. With `O=S(=O)(c1cccc(-c2nc3ccccc3s2)c1)N1CCOCC1` the figure was -1%; with `O=S(=O)(Nc1nnc(-c2ccccc2)s1)c1ccc(Cl)cc1`, 5.7%; with `O=C(NCc1ccccn1)[C@@H]1C[C@H]1[C@@H](NP(=O)(c1ccccc1)c1ccccc1)c1ccccc1`, -17.9%. To `Cc1cccc(NC(=S)N2N=CCC2c2ccccc2)c1` (centres undefined) belongs -1.4%. To `COc1ccccc1C(=O)N1CCN(c2cccc(Cl)c2)CC1` belongs 53% (active); to `COC(=O)c1cc2ccsc2n1Cc1nc(-c2ccc(OC)cc2)oc1C`, -11.4%; to `CCSc1nnc(-c2ccc(S(=O)(=O)N3CCOCC3)cc2)n1CC1CCCO1` (centres undefined), -1.1%. In the case of `O=C(NC1CC1)c1sccc1-n1cccc1`, the cytotoxicity is 4%. With `CCCc1nc2oc3cc(OC)ccc3c(=O)c2c(=O)n1Cc1ccco1` the figure was -4.1%. For `O=C(COc1ccccc1)NCC(c1cccs1)N1CCOCC1` (centres undefined), the cytotoxicity is -8.1%.

In the case of `CC1CCCCN1CCn1c(=S)[nH]c2ncccc2c1=O` (centres undefined), the cytotoxicity was 33.2%.

`CCOc1ccccc1C(=O)N1CCN(c2cccc(Cl)c2)CC1`: the cytotoxicity was 50.8% (active). For the compound `CCCC(=O)c1c(NC(C)C)cc(C)oc1=O`, the cytotoxicity was -2.5%. To `CCOC(=O)N1CCN(C(=O)c2ccc3c(c2)sc2nc(-c4ccccc4)cn23)CC1` belongs 0.3%; to `CCn1c(CC(=O)Nc2ccc(C)c(Cl)c2)nnc1SCC(=O)Nc1nc(C)cs1`, -12.9%. To `CCOc1ccc(C2=Nn3c(nnc3-c3ccccc3OC)SC2)cc1` belongs 62.9% (active); to `COc1cccc(Oc2nnnn2-c2ccccc2)c1`, -0.2%.
